We go through 13 compounds from PubChem BioAssay (NCI).

Holding throughout (experiment): NCI-60 one-dose screen, 48 h (100 = growth as untreated, 0 = no growth, -100 = all killed)
Settings in all cases: 10 µM unless noted

The test system of assay [1] is DU-145 prostate.
The test system of assay [2] is K-562 leukemia.
For assay [3], the system named is MALME-3M melanoma.
Assay [4] deals with MDA-MB-231 breast.
The subject of assay [5] is RXF 393 renal.
Assay [6] deals with SF-268 CNS.
Assay [7] concerns SF-295 CNS.
Assay [8] deals with SF-539 CNS.
The test system of assay [9] is UACC-257 melanoma.
For assay [10], the system named is M14 melanoma.

Molecules are shown by their SMILES. Compounds without any hit were thinned out: in the full panel of roughly 83,000, 20% have a hit.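 Note: values are percent growth. 100 is the growth of untreated cells, values between 100 and 0 indicate rising inhibition; between -100 and 0 indicates cell death.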 A number with no mark means an inactive call. Activity calls are given as the source filed them. How the source made its calls: active means growth percent below 10; inactive means the rest.

As to `CCO/C=N/C1=C(C#N)C(c2ccc(OC)cc2)c2sc3c(C)cccc3c2O1` (stereo not given), the growth is 22% in [1]; 12.6% in [2]; 60.6% in assay [3]; 27.5% in [4]; -23.9% (active) in assay [5]; 54.1% in assay [6]. In addition, the growth in [7] is 1.06% (active); in assay [8], -11.6% (active); in assay [9], 88.7%; in assay [10] it was 5.22% (active).

Consider `Nn1c(N/N=C/c2nc3ccccc3s2)n[nH]c1=S`, for which the growth was 97.5% in assay [1]; 108% in assay [2]; 109% in assay [3]; 88.2% in assay [4]; 83.9% in [5]; 93.2% in assay [6]. Also, the growth in assay [7] is 105%; in assay [8] it was 103%; in assay [9] it was 109%; in assay [10] it was 111%.

`Cc1ccc(CSc2nc(-c3ccc(Cl)cc3)c(C#N)c(N3CCOCC3)n2)cc1`: the growth is 105% in assay [1]; 91.5% in [2]; 108% in assay [3]; 98.9% in assay [4]; 88.3% in assay [5]; 95.5% in assay [6]. In addition, the growth is 98.6% in [7], 99.1% in assay [8], 97.6% in assay [9] and 98% in [10].

For the compound `CNCc1cccc2c1OCCCCCCC(C)(O)CC(C)(C)S(=O)(=O)c1ccc(cc1)-c1cnc(N)c(n1)C(=O)N2` (stereo not given), the growth is 9.36% (active) in assay [1]; -29.3% (active) in assay [2]; -58.7% (active) in [3]; -6.41% (active) in assay [4]; -90.7% (active) in assay [5]; 13.2% in assay [6]. In addition, the growth in assay [7] is 10.9%; in assay [8], -72% (active); in assay [9] it was 18.1%; in assay [10], -88.9% (active).

For the compound `CC1(COc2ccc3ncc(C#Cc4cncc(C(=O)Nc5cccc(C(F)(F)F)c5)c4)n3n2)COC1`, the growth in assay [1] was 91.1%; in assay [2], 47.8%; in assay [3] it was 71.1%; in [4], 44.5%; in [5], -4.67% (active); in [6] it was 76.1%. Also, the growth in assay [7] was 79.6%; in [8], 60.1%; in assay [9], 98.1%; in [10] it was 78%.

As to `N#Cc1c(-c2cccs2)cc(-c2cnccn2)nc1SCC(=O)c1ccc(F)cc1`, the growth was 79.5% in [1]; 87.2% in assay [2]; 101% in [3]; 68.7% in assay [4]; 62.2% in assay [5]; 84.7% in [6]. In addition, the growth was 93.6% in assay [7], 76.9% in [8], 109% in assay [9] and 116% in [10].

Regarding `Cc1ccc(N2C(=O)/C(=C/C=C/c3ccco3)SC2=S)cc1`, the growth in [1] was 100%; in assay [2], 61.2%; in assay [3] it was 91.4%; in assay [4], 94.9%; in assay [5], 74.6%; in [6], 105%. Besides, the growth is 99.1% in assay [7], 101% in [8], 88.3% in assay [9] and 103% in assay [10].

`Fc1ccc(-c2cc3nc(C(Cl)Cl)nc(-c4ccc(F)cc4)n3n2)cc1`: the growth in assay [1] is -18.4% (active); in assay [2], 14.3%; in assay [3], 9.81% (active); in [4] it was 5.31% (active); in [5], -58.1% (active); in [6] it was 23.2%. For the same compound, the growth in assay [7] is 8.01% (active); in [8], 21.3%; in assay [9], 20.5%; in assay [10] it was -4.2% (active).

On to `Nc1cc(-c2c[nH]c3ccc(Br)cc23)nc2cc(-c3c[nH]c4ccc(Br)cc34)nn12`, for which the growth in [1] was 24.2%; in [2], 1.82% (active); in assay [3], 45.6%; in [4] it was 7.95% (active); in [5], 28.4%; in assay [6], 27.8%. Moreover, the growth is 6.52% (active) in assay [7], -4.74% (active) in assay [8], 65% in assay [9] and -52.1% (active) in assay [10].

Take `CN1CCC(n2cc(Nc3ncc4c(=O)n(-c5c(Cl)cccc5Cl)cc(Br)c4n3)cn2)CC1`: the growth in assay [1] was 23.1%; in assay [2], 6.48% (active); in [3], 69.5%; in assay [4] it was 22%; in assay [5], -58.3% (active); in [6] it was 39.7%. Besides, the growth in [7] is 42.4%; in [8] it was 5.25% (active); in assay [9] it was 82.1%; in [10], 35%.

`N#Cc1c(-c2cccs2)cc(-c2cnccn2)nc1SCC(=O)Nc1ccc(Br)cc1`: the growth in [1] is 70%; in [2], 67.4%; in [3], 118%; in [4] it was 72.2%; in [5], 19.3%; in [6], 82.3%. Moreover, the growth was 90.2% in assay [7], 93.3% in assay [8], 106% in assay [9] and 91.7% in [10].

As to `O=C1CCCC2=C1C(c1c[nH]c3ccc(Br)cc13)Cc1cc(Br)ccc1N2` (stereo not given), the growth is 57.6% in assay [1]; 19.8% in assay [2]; 49.3% in assay [3]; 40% in [4]; 50.1% in [5]; 51.8% in assay [6]. In addition, the growth in [7] is -9.43% (active); in assay [8] it was 28.6%; in assay [9], 80%; in [10] it was 13.1%.

Regarding `CCc1cccc2c3c(sc12)C(c1ccc(OC)cc1)C(C#N)=C(/N=C/c1ccc(Cl)cc1)O3` (stereo not given), the growth in assay [1] is 18.8%; in [2] it was 11.1%; in [3], 48.3%; in assay [4], 40.3%; in assay [5], -11.4% (active); in [6] it was 60%. Also, the growth in assay [7] is 6.9% (active); in assay [8], 1.2% (active); in [9], 72%; in assay [10] it was 4.74% (active).
